Experimental data published in PubChem BioAssay AID540333 (Southern Research Specialized Biocontainment Screening …, 2011).
Hit rate of the full screen: of about 10,000 compounds, about 320 (3.2%) were called active. Rule as the data show it: active = CPE inhibition mostly above about 9.1% (no sharp cut-off); inactive = mostly below about 7.2%. Shown is part of a subset that was picked to be rich in actives.

Test: antivirals protecting cells from dengue CPE – CPE readout, HTS (AID 540333)
Conditions: Dengue virus CPE inhibition in host cells, at 20 µM; stronger effect = higher value

| SMILES | CPE inhibition |
| --- | --- |
| O=C(Nc1nc(-c2cccs2)cs1)C1=COCCO1 | inactive |
| O=C(Nc1ccc(F)cc1)c1ccccc1Oc1ccc(C(F)(F)F)cc1[N+](=O)[O-] | 9.71% (inactive) |
| Cc1ccc(NC(=O)CSc2ccccc2NC(=O)c2ccccc2)cc1Cl | 2.96% (inactive) |
| Cc1ccc(NCc2nc3ccccc3n2CCOc2ccccc2)cc1 | 14.9% (active) |
| CC(C)CCNC(=O)c1onc(CSc2ccccn2)c1C(=O)NCCC(C)C | 25.9% (active) |
| CCn1cc([N+](=O)[O-])c(C(=O)N2N=C(c3ccccc3)CC2c2ccc([N+](=O)[O-])cc2)n1 (centres undefined) | 1.99% (inactive) |
| CC(C)NC(=O)/C(C#N)=C/c1cccc(NC(=O)c2ccccc2Cl)c1 | 3.16% (inactive) |
| FC(F)Oc1ccc(NC(=S)NCc2ccccc2)cc1 | inactive |
| C/C(=N\NC(=O)c1ccccc1-n1cccc1)C1CC1 | 0.14% (inactive) |
| COc1ccc2c(c1)[C@H]1[C@H](CO2)[C@H](c2ccccc2)[C@]2(C)C(=O)Nc3cc(OC)c(OC)cc3C(=O)N12 | 2% (inactive) |
| Cn1c(=NC(=O)c2ccccc2[N+](=O)[O-])sc2cc(S(C)(=O)=O)ccc21 | 2.59% (inactive) |
| O=C1CCCc2[nH]c3cccc(/C(=C/c4ccccc4)c4ccccc4)c3c21 | 22.5% (active) |
| CN(C)S(=O)(=O)c1ccc(NCC2COc3ccccc3O2)c([N+](=O)[O-])c1 (centres undefined) | 0.57% (inactive) |
| COc1cc(OC)cc(-c2c(-c3cccs3)c3cc(-c4ccc5[nH]ccc5c4)ccc3n2C)c1 | 4.79% (inactive) |
| CN(C)c1ccc(N=Nc2ccccc2C(=O)OCC(=O)N2CCCCCC2)cc1 | 1.56% (inactive) |
| CCOC(=O)[C@@H]1[C@H]2COc3cc(OC)ccc3[C@@H]2N2C(=O)N(c3ccccc3)C(=O)[C@]12C | 0.065% (inactive) |
| COCCCN(C(=S)Nc1c(C)cc(C)cc1C)C(C)c1ccncc1 (centres undefined) | 0.045% (inactive) |
| CCCCc1nn2c(N)c(/C=C3\C=Nc4ccccc43)c(=O)nc2s1 | inactive |
| O=C(CSc1nc2ccccc2[nH]1)Nc1ccc2c(c1)CCC2 | 2.09% (inactive) |
| O=C(O)CC(CC(=O)O)c1ccsc1 | inactive |
| N#Cc1ccc(C(=O)Nc2cc(S(=O)(=O)Nc3ccc(Cl)cc3)ccc2N2CCCCC2)cc1 | 7.53% (active) |
| COCCn1c(=NC(=O)c2nc3ccccc3s2)sc2cc(S(C)(=O)=O)ccc21 | 6.63% (inactive) |
| Cc1ccc(S(=O)(=O)N2CCN(C(C(=O)Nc3ccc(F)cc3)c3ccccc3)CC2)cc1 (centres undefined) | 1.1% (inactive) |
| CC(C)[C@H](NC(=O)c1ccccc1)C(=O)OCC(=O)N1CCCCCC1 | 1.74% (inactive) |
| CCOC(=O)c1c(C)[nH]c(C)c1C(=O)CSc1nc2ccccc2c(=O)n1-c1ccc(C)cc1 | inactive |

| SMILES | CPE inhibition |
| --- | --- |
| CCn1c(SCC(=O)N/N=C/c2c[nH]c3ccccc23)nnc1-c1ccc(Cl)cc1 | 1.47% (inactive) |
| CC(=O)c1c(C)[nH]c(C(=O)Nc2nc(-c3ccc(-c4ccccc4)cc3)cs2)c1C | 4.52% (inactive) |
| Cc1ccc(NC(=S)N2CCN(C)CC2)c(C)c1 | 0.8% (inactive) |
| O=C(c1ccc(COc2ccc(Cl)cc2)o1)N1N=C(C(F)F)CC1(O)C(F)F (centres undefined) | 3% (inactive) |
| Cc1cccc(CN2CCc3c(OCC(=O)N4CCCc5ccccc54)cccc3C2=O)c1 | 4.05% (inactive) |
| CC(C)(C)OC(=O)N[C@H](C(=O)OC(C)(C)C)c1ccc2ccccc2c1 | 0.425% (inactive) |
| O=C(Nc1cccc(-c2nc3ccccc3s2)c1)C1=COCCO1 | inactive |
| S=c1[nH]nc(COc2ccccc2)n1/N=C/c1cccs1 | inactive |
| COc1ccc(C(=O)NC(=S)N(CCC(C)C)c2c(N)n(Cc3ccccc3)c(=O)[nH]c2=O)cc1 | 0.675% (inactive) |
| Cc1ccc([N+](=O)[O-])cc1S(=O)(=O)NCCc1c(C)[nH]c2c(C)cccc12 | 0.035% (inactive) |
| CCOc1ccc(CSC(=N)N)cc1 | 0.245% (inactive) |
| CCn1c(SCC(=O)N/N=C/c2c[nH]c3ccccc23)nnc1-c1ccc(C(C)(C)C)cc1 | 14.2% (active) |
| C/C(=N\Nc1nc(Cl)c(Cl)cc1Cl)c1ccc(S(=O)(=O)NCc2ccco2)cc1 | 8.5% (active) |
| Cc1ccc(-c2csc3nc(SCC(=O)N(C)C)n(Cc4ccccc4)c(=O)c23)cc1 | 21.1% (active) |
| C#CCN(C(=O)Nc1ccccc1)c1ccccc1 | inactive |
| O=C(N/N=C\c1ccc(-c2ccccc2[N+](=O)[O-])o1)C1COc2ccccc2O1 (centres undefined) | 0.26% (inactive) |
| COc1ccc(Cc2nnc(NC(=O)CSc3ccc(C)cc3)s2)cc1 | 0.25% (inactive) |
| COC(=O)c1ccccc1NC(=S)N(Cc1ccc2c(c1)OCO2)Cc1cc2cc(C)ccc2[nH]c1=O | 21.6% (active) |
| CCOC(=O)/C=C(/C)N1N=C(c2ccc(OC)cc2)CC1c1cccc([N+](=O)[O-])c1 (centres undefined) | 0.895% (inactive) |
| CC(=O)O[C@H]1CC[C@@]2(C)[C@@H](CC[C@H]3[C@@H]4CC[C@H](C(C)O)[C@@]4(C)CC(=O)[C@@H]32)C1 (some centres undefined) | inactive |
| O=C(c1cnn(C(=O)c2ccccc2)c1)c1ccccc1O | 2.51% (inactive) |
| CC(O)c1nc2ccccc2n1Cc1ccc([N+](=O)[O-])cc1 (centres undefined) | inactive |
| Cc1ccc(-n2[nH]c3c4c(ccc3c2=O)C(=O)c2ccccc2C4=O)cc1 | 17% (active) |
| CCC(C)NC(=S)N1CCN(C(c2ccccc2)c2ccccc2)CC1 (centres undefined) | 11% (active) |
